The supplement of paper PMC4166925
± gives the standard deviation of the averaged measurements. The full ranking holds about 33,000 sequences; the median of “E-score (dimensionless, -0.5 to 0.5)” is about -0.046, and the highest 2% start at about 0.36. Only a selection was taken, and the highest values are over-represented in it overall.

Tested on: T1, SpTbr T-box DNA-binding domain (GST fusion)
T1 sequence: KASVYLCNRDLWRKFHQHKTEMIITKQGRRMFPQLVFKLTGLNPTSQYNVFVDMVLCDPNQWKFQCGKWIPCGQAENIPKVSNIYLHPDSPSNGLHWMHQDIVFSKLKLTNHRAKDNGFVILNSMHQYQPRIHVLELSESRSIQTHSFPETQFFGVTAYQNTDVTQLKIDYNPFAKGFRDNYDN
Experiment: PBM E-score of 8-mer (E-score (dimensionless, -0.5 to 0.5)); Tbr is Tbrain of the sea star Patiria miniata (Pm) or the sea urchin Strongylocentrotus purpuratus (Sp); higher = stronger binding preference
Settings: the construct has about 5 more residues each side
Procedure: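 Universal protein-binding microarray (Agilent AMADID 016060, 60-bp probes with a 35-bp variable region) incubated with 200 nM GST-fused Strongylocentrotus purpuratus Tbr T-box DNA-binding domain (residues 362-554) in PBS pH 7.5. Scored for every ungapped 8-mer (given with its reverse complement) as E-score (range -0.5 to 0.5; >0.45 counts as bound) and Z-score of median probe intensity. Two replicate arrays (datasets 1 and 2).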
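Note: protein at 200 nM in PBS on universal double-stranded arrays.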

Row | Sequence | PBM E-score of 8-mer
1 | ACTTAATG | -0.1 ± 0.055
2 | AGGTGAGC | 0.2602 ± 0.00092
3 | GGATGGAC | -0.203 ± 0.0084
4 | TCACACCA | 0.4853 ± 0.0026
5 | CATGAGTC | -0.08024 ± 0.00076
6 | AAGAGAGA | -0.141 ± 0.03
7 | GCCACACA | 0.335 ± 0.0096
8 | TCGCACCA | 0.434 ± 0.023
9 | TAGTGTCA | 0.395 ± 0.032
10 | CCTGGAGC | -0.16 ± 0.026
11 | ATGCGAGA | 0.172 ± 0.017
12 | CAGTGCGG | 0.107 ± 0.0036
13 | AGTGAGAA | 0.422 ± 0.014
14 | ACCACCCT | 0.0155 ± 0.074
15 | AGGCGTGG | 0.321 ± 0.044
16 | AAGTGGTA | 0.083 ± 0.018
17 | CACTTCAC | 0.39 ± 0.0097
18 | CTTCCAGA | -0.22 ± 0.011
19 | ACTCGATG | -0.0556 ± 0.081
20 | ACACGTCT | 0.342 ± 0.0038
21 | TTGCGAAA | 0.33 ± 0.038
22 | AGAGGTGA | 0.298 ± 0.023
23 | CCCAACTA | -0.164 ± 0.083
24 | ACCCCCTG | 0.0826 ± 0.062
25 | GGCGTGCA | 0.0836 ± 0.055

Row | Sequence | PBM E-score of 8-mer
26 | GACCTTAA | -0.188 ± 0.0048
27 | CAGTATTC | -0.193 ± 0.092
28 | GCAGGTAA | -0.0374 ± 0.063
29 | CGCACCAG | 0.242 ± 0.0071
30 | CGTTGTTC | -0.116 ± 0.067
31 | CAACCCAG | -0.2068 ± 0.00038
32 | AGTGACGA | 0.329 ± 0.029
33 | AGACACAT | 0.229 ± 0.0028
34 | GTGTGAGA | 0.4699 ± 0.0024
35 | ACGAACCG | 0.192 ± 0.063
36 | AATGCAGT | -0.188 ± 0.028
37 | CGTGACAG | 0.217 ± 0.019
38 | TGCGAAAA | 0.383 ± 0.038
39 | TAGTGTGA | 0.453 ± 0.011
40 | AACTTTCG | 0.00917 ± 0.0092
41 | GAGATGGC | -0.0157 ± 0.0073
42 | CAAGCTAC | -0.147 ± 0.014
43 | AGCAAGAT | -0.0318 ± 0.027
44 | AATCGCAG | 0.0391 ± 0.046
45 | CCTTGGAG | -0.1541 ± 0.00054
46 | AATCCCAC | 0.151 ± 0.013
47 | ATGTGAAC | 0.203 ± 0.012
48 | GCGTGAGA | 0.361 ± 0.03
49 | AGACAACG | -0.0213 ± 0.033
50 | GATGCAAA | 0.0247 ± 0.033

Row | Sequence | PBM E-score of 8-mer
51 | GACACCTA | 0.4778 ± 0.0018
52 | ATCCTGTA | -0.104 ± 0.036
53 | ATACCCTG | -0.119 ± 0.008
54 | AACCTTAG | -0.144 ± 0.086
55 | GCCTGCAA | -0.0777 ± 0.016
56 | AGTGTGTC | 0.234 ± 0.06
57 | AGCTAACA | 0.233 ± 0.022
58 | CAGTGAGA | 0.157 ± 0.062
59 | GTTGACCA | 0.142 ± 0.036
60 | GGCGCGAA | 0.463 ± 0.011
61 | GTCCACAA | 0.153 ± 0.039
62 | ACGACACG | 0.226 ± 0.042
63 | CACCTGAC | 0.374 ± 0.0049
64 | AAGTAGAA | 0.0466 ± 0.046
65 | CATGAAGC | -0.112 ± 0.013
66 | CACAAGGC | -0.114 ± 0.035
67 | GACACCCA | 0.374 ± 0.032
68 | GACGCCTC | 0.328 ± 0.017
69 | TCACCCGA | 0.0108 ± 0.15
70 | CTGTCGCA | 0.235 ± 0.054
71 | AGTGACAG | 0.3301 ± 0.0022
72 | GTATGGCA | 0.0595 ± 0.0057
73 | CAGATCGA | -0.12 ± 0.014
74 | TCACGCCA | 0.403 ± 0.0053
75 | GCGTGTTA | 0.302 ± 0.018

Row | Sequence | PBM E-score of 8-mer
76 | TGAGATAA | 0.0687 ± 0.09
77 | GCTGTTAC | 0.0324 ± 0.031
78 | CTAGGTGA | 0.356 ± 0.026
79 | ACACCTGG | 0.44 ± 0.029
80 | GACACTCC | 0.316 ± 0.0096
81 | ATTCACTC | 0.115 ± 0.056
82 | CAGACAAA | -0.0589 ± 0.033
83 | AGTGTTTA | 0.245 ± 0.062
84 | CGTGTAAA | 0.296 ± 0.027
85 | CCCCAGCG | -0.148 ± 0.02
86 | ATGTGTGA | 0.4838 ± 0.001
87 | CCGCCACA | 0.157 ± 0.021
88 | TAAGCGAA | -0.0797 ± 0.053
89 | AAGGTGTA | 0.394 ± 0.023
90 | CTACTGTC | 0.1 ± 0.024
91 | CCCCTTAG | -0.184 ± 0.068
92 | AAAGTGAG | 0.217 ± 0.0053
93 | CCGACCTC | -0.148 ± 0.046
94 | GAGACCTC | -0.305 ± 0.013
95 | CGCGACCG | 0.29 ± 0.031
96 | CTCTTCAC | 0.292 ± 0.018
97 | ACACACAA | 0.148 ± 0.02
98 | ATTCACGC | 0.424 ± 0.0061
99 | ATGTGACG | 0.285 ± 0.026
100 | GAACTAAC | 0.135 ± 0.023

Row | Sequence | PBM E-score of 8-mer
101 | AACACTGA | 0.0941 ± 0.085
102 | TAGTGGGA | -0.0317 ± 0.03
103 | ATCCACAC | 0.357 ± 0.0097
104 | CTGACAGC | 0.318 ± 0.0042
105 | CGTCACAA | 0.244 ± 0.0062
106 | GCGCCACA | 0.223 ± 0.014
107 | ATGTGGGA | 0.234 ± 0.041
108 | GAGGTGTA | 0.418 ± 0.014
109 | GGCGAACA | 0.137 ± 0.018
110 | AAAGTGGC | 0.205 ± 0.025
111 | GGAGCCCC | -0.206 ± 0.022
112 | AGTGTGAC | 0.445 ± 0.011
113 | ACACTCAG | 0.232 ± 0.042
114 | AAACACCT | 0.442 ± 0.015
115 | GTTCAACA | -0.118 ± 0.054
116 | CAGGTGAG | 0.399 ± 0.0058
117 | CCTAACAC | 0.4165 ± 0.0028
118 | AAACTTCT | -0.146 ± 0.1
119 | AGTTCACG | 0.338 ± 0.049
120 | ACCACACC | 0.369 ± 0.029
121 | AAGTGGTG | 0.205 ± 0.007
122 | TACCTCTA | -0.164 ± 0.002
123 | ACTAAGCC | -0.223 ± 0.02
124 | CTCCACAC | 0.37 ± 0.0083
125 | AGTTCGCA | 0.3728 ± 0.00053

Row | Sequence | PBM E-score of 8-mer
126 | CCAAGTAA | -0.21 ± 0.095
127 | CGTTCACA | 0.418 ± 0.0069
128 | CGGTTAAA | -0.129 ± 0.16
129 | ACGATGGA | -0.0806 ± 0.066
130 | AGGGTGAT | 0.123 ± 0.024
131 | TATGTGAA | 0.17 ± 0.07
132 | GTGACAAC | 0.4467 ± 0.0025
133 | CGAGTATC | -0.139 ± 0.032
134 | ACCACAAT | -0.0442 ± 0.058
135 | AGCGAACG | 0.0538 ± 0.025
136 | AATCAGTC | -0.0936 ± 0.015
137 | CAAGGTTC | 0.047 ± 0.016
138 | GCAGCCCC | -0.15 ± 0.027
139 | GGCCGTAC | -0.249 ± 0.0084
140 | TCCTCACA | 0.3492 ± 0.0024
141 | GATGCCTA | -0.279 ± 0.11
142 | AGTGCTGA | 0.0461 ± 0.029
143 | GGACAACA | 0.0909 ± 0.012
144 | ACCTCCCT | 0.00833 ± 0.034
145 | GGTTAGCA | 0.257 ± 0.034
146 | CCAGCCGG | -0.00031 ± 0.015
147 | AGTAGCGC | 0.224 ± 0.014
148 | AATCTGAG | 0.0009 ± 0.0013
149 | TCTGTTAA | 0.131 ± 0.02
150 | ACCTGTCT | 0.104 ± 0.0037

Row | Sequence | PBM E-score of 8-mer
151 | TCGTGAAA | 0.253 ± 0.054
152 | AATGCGTG | 0.253 ± 0.028
153 | AGACCCAC | 0.0705 ± 0.1
154 | CACCTTAG | 0.401 ± 0.04
155 | CACGTTGC | 0.101 ± 0.025
156 | AATGGGAA | -0.188 ± 0.032
157 | AACTATAT | -0.0107 ± 0.13
158 | AGAGCCAG | 0.0237 ± 0.035
159 | AGCAGGTC | -0.0223 ± 0.011
160 | AATTGGAC | -0.187 ± 0.049
161 | CGTGTTAG | 0.332 ± 0.015
162 | GGTGAGAC | 0.3819 ± 0.0012
163 | GATCGCAA | 0.2797 ± 0.00053
164 | ATCTGTAG | -0.206 ± 0.018
165 | CCCCTCGG | -0.255 ± 0.051
166 | GCCGCGAA | 0.343 ± 0.0045
167 | TACAGCGA | -0.193 ± 0.038
168 | GGTAGGCA | -0.079 ± 0.028
169 | CCGTTCAC | 0.367 ± 0.029
170 | GGTTGACA | 0.382 ± 0.017
171 | GCACGCCA | 0.0542 ± 0.013
172 | CGTGCGCA | 0.155 ± 0.0026
173 | CCACCTAG | 0.183 ± 0.046
